Assay results reported in PubChem BioAssay AID640 (Columbia University Molecular Screening Center, 2007).
Screen size: about 96,000 compounds; about 200 (0.21%) were called active. Many of the other results were omitted from the sample, so actives are more common in it than they were. Values without a mark were called inactive.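 How the source made its calls: active means inhibition at 2 µM at or above a set limit, the screen mean plus 3 SD (cut at about 24% in these data); inactive means the rest.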

Target: Tyrosine-protein phosphatase non-receptor type 22 (Homo sapiens) (UniProt Q9Y2R2)
Experiment: PTPN22 phosphatase inhibitors, primary screen, biochemical, DiFMUP fluorescence, 2 µM (AID 640);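 further: 0% = DMSO with enzyme and 100% = enzyme fully blocked by orthovanadate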
Conditions: recombinant LYP catalytic domain, at 2 µM, stronger effect = higher value

Tyrosine-protein phosphatase non-receptor type 22 (Homo sapiens), sequence (Q9Y2R2 whole entry, looked up): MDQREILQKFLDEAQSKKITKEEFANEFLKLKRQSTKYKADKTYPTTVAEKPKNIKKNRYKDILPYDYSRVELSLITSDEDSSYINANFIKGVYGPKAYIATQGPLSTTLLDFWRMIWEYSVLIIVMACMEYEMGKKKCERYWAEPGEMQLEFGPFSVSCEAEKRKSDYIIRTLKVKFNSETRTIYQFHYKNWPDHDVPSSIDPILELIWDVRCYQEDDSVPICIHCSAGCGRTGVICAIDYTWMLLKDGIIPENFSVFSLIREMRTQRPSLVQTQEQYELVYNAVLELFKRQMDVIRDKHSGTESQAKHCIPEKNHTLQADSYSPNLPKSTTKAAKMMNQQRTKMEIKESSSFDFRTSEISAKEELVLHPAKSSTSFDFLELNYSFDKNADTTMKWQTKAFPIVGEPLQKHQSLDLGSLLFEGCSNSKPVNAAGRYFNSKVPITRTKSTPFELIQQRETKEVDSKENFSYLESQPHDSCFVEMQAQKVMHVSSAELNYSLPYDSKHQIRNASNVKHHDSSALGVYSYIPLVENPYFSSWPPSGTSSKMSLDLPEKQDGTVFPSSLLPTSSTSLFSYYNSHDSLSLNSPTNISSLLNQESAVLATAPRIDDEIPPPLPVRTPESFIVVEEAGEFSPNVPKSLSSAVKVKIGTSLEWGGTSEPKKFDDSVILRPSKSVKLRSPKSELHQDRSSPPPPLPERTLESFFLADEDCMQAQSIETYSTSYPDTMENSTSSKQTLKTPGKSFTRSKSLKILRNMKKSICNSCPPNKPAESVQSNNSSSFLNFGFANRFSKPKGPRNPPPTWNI

Row | SMILES | inhibition
1 | C=CCOC(=O)C1=C(C)NC(SCC(=O)OCC)=C(C#N)C1c1ccc(C)cc1 (stereo not drawn) | -1.5%
2 | COc1ccc(Cc2nnc(SCC(=O)c3cccc([N+](=O)[O-])c3)n2C)cc1 | 15.2%
3 | C=CCn1c(-c2ccc(Cl)cc2)ccc(C#N)c1=O | 8.4%
4 | CCOc1c2ccc(C(=O)NCc3ccc4c(c3)OCO4)cc2nn1C | -4.3%
5 | CSc1cc(C)n(-c2ccccc2C)c(=S)c1C(C)=O | -1.3%
6 | Cc1ccc(-c2nc3ccccc3[nH]2)cc1NC(=O)c1sc2ccccc2c1Cl | 24.6% (active)
7 | COc1ccc(Br)cc1CN1CCN(C(=O)c2cccc(OC)c2OC)CC1 | 0.1%
8 | Cc1noc(COc2ccccc2OCc2onc(C)c2Cl)c1Cl | -6.2%
9 | Cc1cc([N+](=O)[O-])c(NC2CCCCC2)c([N+](=O)[O-])c1 | 6.5%
10 | Cc1nn(C(C)CC(=O)O)c(C)c1C (stereo not drawn) | 7.9%
11 | COc1ccc(-n2c(C)csc2=S)cc1 | -3.8%
12 | Cn1nnnc1SCC(=O)Nc1ccccc1C(=O)NC1CC1 | 11.6%
13 | Cc1nnc(NC(=O)Nc2ccc(Cl)c(Cl)c2)s1 | 24.4% (active)
14 | CCCCNC(=O)C1(c2ccc(OC)cc2)CCOCC1 | 6.4%
15 | CCOC(=O)C1=C(C)NC(SC)=NC1c1ccccc1 (stereo not drawn) | -0.6%
16 | COc1ccc(/C(O)=C2\C(=O)C(=O)N(Cc3ccco3)C2c2ccc(OC)cc2OC)cc1 (stereo not drawn) | 3%
17 | CC(C)(C)NC(=O)CN(Cc1cccs1)C(=O)CNS(=O)(=O)c1ccccc1 | -1.7%
18 | COc1cccc(-c2nnc(NC(=O)c3ccc(S(=O)(=O)N(CC(C)C)CC(C)C)cc3)o2)c1 | 24.4% (active)
19 | Cc1ccc(N2CCN(/N=C/c3cccs3)CC2)cc1 | 9.9%
20 | COc1ccc(OCC(=O)NN2Cc3ccccc3C2=N)cc1 | 8.2%
21 | COC(=O)c1c(CCl)noc1C(=O)NC(C)C | -0.4%
22 | O=C(Nc1ccc2sc3ccccc3c(=O)c2c1)c1ccccc1Cl | 1.6%
23 | CC(=O)c1c(C)[nH]c(C(=O)NCc2ccc(C)cc2)c1C | 3.9%
24 | CCOC(=O)c1ccc(COC(=O)CCc2nc(-c3ccccc3)c(-c3ccccc3)o2)cc1 | 10.3%
25 | O=C(c1ccc2c(c1)OCO2)N1CCN(C(=O)c2ccco2)CC1 | -5%

Row | SMILES | inhibition
26 | O=C1CCCC2=C1C(c1ccccc1)n1c(s/c(=C/c3cccc(F)c3)c1=O)=N2 (stereo not drawn) | 3.1%
27 | CC1CCc2c(nc3ncnn3c2Nc2ccc(OC(F)(F)F)cc2)C1 (stereo not drawn) | 16.7%
28 | O=C(/C=C/Sc1ncn[nH]1)c1ccc(Cl)cc1 | -5.9%
29 | Cc1cc(S(=O)(=O)NC2CCCCC2)ccc1OCC(=O)NCc1cccnc1 | -9.7%
30 | Cc1ccc2c(Cl)c(C(=O)NCCCn3ccnc3)sc2c1 | -1.4%
31 | COc1ccc2oc(=O)c(C(=O)NCc3ccccn3)cc2c1 | -1.3%
32 | O=C(/C=C/NNC(=O)c1cccc(Br)c1)c1ccccc1 | 5.3%
33 | CCOC(=O)c1nc(Nc2ccc(C(=O)OC)cc2)c2ccccc2n1 | 1.7%
34 | C=CCOc1c2ccc(C(=O)N(CC)c3ccc(OC)cc3)cc2nn1C | 1.1%
35 | O=C(Nc1cccc(NC(=O)c2ccco2)c1)c1cnccn1 | -8.1%
36 | Cc1ccc(CN2CCN(/N=C/c3ccco3)CC2)c(C)c1 | 6.2%
37 | O=C(c1ccc(CN2CCOCC2)cc1)N1CCN(c2ccccc2F)CC1 | -7.2%
38 | O=C(ON=C1CCN(S(=O)(=O)c2ccccc2)CC1)c1ccc(Cl)cc1 | -19.3%
39 | Cn1c(=O)c2c(SCC(=O)N3CCOCC3)nc(C3CC3)nc2n(C)c1=O | 4%
40 | COC(=O)c1nc2ccccc2s1 | -12%
41 | O=C(CCCN1C(=O)c2ccccc2C1=O)Oc1ccc(Cl)cc1 | 4.1%
42 | Cc1ccc(CN(C(=O)c2sc3ccccc3c2Cl)C2CCS(=O)(=O)C2)cc1 (stereo not drawn) | 3.5%
43 | COC(=O)C1=C(Nc2ccc(C)cc2)C=C(C)C(C(=O)OC)C1c1ccc(F)cc1 (stereo not drawn) | -3.3%
44 | Nc1c(-c2cccc(Cl)c2)cnn1-c1cccc([N+](=O)[O-])c1 | -9.9%
45 | O=C(Cn1c(-c2ccc(Cl)cc2)noc1=O)N1CCN(c2ccccc2F)CC1 | 27.2% (active)
46 | COC(=O)c1ccc(C2C(Oc3ccccc3C)C(=O)N2CCc2ccc(OC)c(OC)c2)cc1 (stereo not drawn) | -11.5%
47 | O=C1N=C(N2CCOCC2)S/C1=C\C=C/c1ccccc1 | 0.2%
48 | CC(C)n1c(-c2cccs2)nc2ccccc21 | -3.5%
49 | CC(C)(C)NC(=O)CSC(=Nc1ccccc1F)NC#N | 11.7%
50 | COc1ccc(-n2cnc3cc(NCc4ccco4)ccc32)cc1 | 6.5%

Row | SMILES | inhibition
51 | CCSc1nnc(NC(=O)c2ccc(C)cc2)s1 | -2.4%
52 | CCOC(=O)c1cnc(SCC(=O)Nc2cccc(OC)c2)nc1N | -12.3%
53 | Cc1nc(NC(=O)CN(C)S(=O)(=O)c2ccc(Cl)cc2)sc1C | 6.8%
54 | Cc1ccc(OCC(=O)N/N=C/c2ccncc2)cc1 | 10.7%
55 | Cc1nc2cc(NC(=O)NCc3ccccc3)ccc2o1 | -5.6%
56 | Cc1cc(-n2nc(C)cc2C)n2nc(C)c(-c3ccccc3)c2n1 | -2.6%
57 | CCN1CCN(C(=O)/C=C\C(=O)O)CC1 | -7%
58 | Cc1cc2nc(SCCN3CCOCC3)[nH]c2cc1C | -1%
59 | CCOc1cccc(NC(=O)Cn2nc(-c3ccc4c(c3)OCCO4)ccc2=O)c1 | 7.6%
60 | COc1ccc(CNCCCO)cc1OC | 2.8%
61 | COc1ccc(Oc2c(Cl)cnn(-c3ccccc3)c2=O)cc1 | -10.1%
62 | CON(C)S(=O)(=O)c1ccc2c(c1)NC(=O)C1CCCN21 (stereo not drawn) | 6.3%
63 | Cn1nc(C(F)(F)F)c2cc(NC(=O)OCC(C)(C)C)sc21 | -3.4%
64 | COCc1cc(C(C)=O)ccc1OC | 7.3%
65 | O=C(c1cccc(F)c1)N1CCN(c2ccc([N+](=O)[O-])c(N3CCCCC3)c2)CC1 | 8.1%
66 | CCOc1ccccc1NC(=O)C1CCCN(C(=O)Nc2ccccc2)C1 (stereo not drawn) | -6%
67 | CCNC(=S)N1CCN(C(=O)c2ccco2)CC1 | -9.6%
68 | Cc1ccc(-c2nc3ccccc3[nH]2)cc1N | 0.9%
69 | Cc1ccc(OCC(=O)Nc2cccc3c2CCCC3)cc1C | 10%
70 | Cn1c(=O)c2c(nc(N3CCOCC3)n2CCNC2=NCCC2)n(C)c1=O | -6.1%
71 | CN1CCCN(S(=O)(=O)c2ccc3c(c2)OCCO3)CC1 | 14.9%
72 | O=C1Nc2cc(Cl)c(Cl)cc2N(O)N1c1cc(Cl)cc(Cl)c1 | -15.4%
73 | CCOCCCNC(=O)C(NC(=O)c1ccc(=O)[nH]c1)c1ccc(C)cc1 (stereo not drawn) | 3%
74 | Cc1cnc(NC(=O)C2CCCC2)s1 | -5.5%
75 | COn1c(=O)c(=O)n(OC)c2ccccc21 | 3.4%

Row | SMILES | inhibition
76 | O=C1CSC(c2ccc(Cl)cc2)N1 (stereo not drawn) | -5.4%
77 | CCC(C)NC(=O)CSC1=Nc2ccccc2C2=NC(CCC(=O)NCc3ccco3)C(=O)N12 (stereo not drawn) | 6.7%
78 | Fc1ccccc1COc1ccccc1CNCc1ccncc1 | 4.4%
79 | COc1ccc(C(C#N)Nc2ccccc2C)cc1 (stereo not drawn) | 7.5%
80 | O=C(CNC(=O)OCc1ccccc1)Oc1cc2oc(=O)cc(-c3ccccc3)c2cc1Cl | 7.8%
81 | CCOC(=O)C(Sc1ncc(C#N)c(N)n1)C(C)C (stereo not drawn) | 4.5%
82 | CCNc1nc(NC(C)C)nc(OCCOC(=O)c2ccccc2)n1 | -0.4%
83 | O=C(CC(O)(C(F)(F)F)C(F)(F)F)Nc1ccc(Cl)c(Cl)c1 | -2.3%
84 | CC1=NN(C(C)C)C(=O)C1 | 1.5%
85 | CCOC(=O)C1CN(S(=O)(=O)c2ccc(F)cc2)C1 | 8.4%
86 | CCOC(=O)CN(Cc1ccc(OC)c(OC)c1)S(=O)(=O)c1ccc(OC)cc1 | 4.6%
87 | COc1ccc(CN2CCn3ncc(C(=O)Nc4ccc(Cl)cc4Cl)c3C2=O)cc1 | -3.3%
88 | O=C(N/N=C/c1ccsc1)c1cc(O)cc(O)c1 | 4.4%
89 | O=C(Oc1ccccc1)Oc1ccc2c(c1)oc(=O)c1ccccc12 | -1.7%
90 | O=C(c1cccc2ccccc12)N1CCN(c2ccccc2F)CC1 | -10.2%
91 | CCOc1ccc(N=C2NC(=O)S/C2=C\c2ccc(O)cc2)cc1 | -3.4%
92 | CCCn1c(C(Cc2ccccc2)NC(=O)COC)nc2ccccc21 (stereo not drawn) | -7.4%
93 | O=C(/C=C/c1ccccc1)N/C(=C/c1ccccc1)C(=O)Nc1ccccc1O | 10%
94 | COCC(=O)Nc1ccc(Br)cc1 | -3.3%
95 | COc1cc(S(=O)(=O)N(Cc2cccs2)C2CC2)ccc1-n1cnnn1 | -4.5%
96 | Clc1ccccc1SCc1nc2ccccc2[nH]1 | 2.7%
97 | CCC(=O)Oc1cccc(C(=O)Nc2ccc(-c3nnc(-c4ccco4)o3)cc2)c1 | 8.1%
98 | O=C(CN1CCN(S(=O)(=O)c2ccc(Cl)s2)CC1)NCc1ccc(Cl)cc1 | -18.4%
